Inconclusive results are not listed. Calls of active or inactive are those of the source. Unless noted, calls follow the shape of the dose curve; as a rule, active = well fitted curve in the direction sought with a large enough effect; inconclusive = small, poorly fitted or top-dose-only effect, or another doubt; inactive = no such curve, though single readings can be large; an effect the other way counts as inactive or inconclusive.
How the values were obtained:
[1] = Cell Viability - BJ (AID 421; calls by dose curve;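 also: potency is read from the fitted curve at half-maximal effect; cells exposed to compound for 40 hours at 37 °C before readout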); conditions: BJ fibroblast viability, qHTS
Summary of the method: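 Luminescent ATP signal (CellTiter-Glo, 20 min at room temperature) served as the read-out of viable BJ cells after 40 hours of compound treatment. Responses were scaled between DMSO and 100 uM tamoxifen, and AC50 values were obtained by Hill modeling.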

[2] = Cell Viability - Jurkat (AID 426;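 active = dose-dependent loss of cell ATP signal giving a full or clear fitted curve, ranked by lower potency value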; also: potency is read from the fitted curve at half-maximal effect); conditions: qHTS
Summary of the method: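 Jurkat (clone E6-1, human T-cell leukemia) cells, 5000/well in complete medium, were exposed to compound for 40 hr at 37 °C. Viability was read as intracellular ATP by CellTiter-Glo luminescence; AC50 came from Hill fits of concentration-response data.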

[3] = Cell Viability - Hek293 (AID 427;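 active = compounds whose dose-response curve shows a full or clear partial loss of cell viability, called from curve shape rather than a numeric limit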;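 also: potency is read from the fitted curve at half-maximal effect; cells exposed to compound for 40 hours at 37 °C before reading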); conditions: qHTS
Summary of the method: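 Luminescent ATP read-out (CellTiter-Glo, 20 min RT) after 40 hr compound exposure at 37 °C in complete medium. Signal normalized to DMSO (basal) and 100 uM tamoxifen (100% inhibition); concentration-response fitted with the standard Hill equation to give AC50.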

[4] = Cell Viability - HepG2 (AID 433; calls by dose curve;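 also: potency is read from the fitted curve at half-maximal effect; potency for ATP loss meaning cytotoxicity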); conditions: qHTS
Summary of the method: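 HepG2 hepatocellular carcinoma cells (1500/well) were treated with compounds for 40 h at 37 °C in complete medium; intracellular ATP was read by CellTiter-Glo luminescence. Data were normalized to DMSO and 100 uM tamoxifen, and AC50 came from Hill fits.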

[5] = Cell Viability - MRC5 (AID 434; calls by dose curve;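 also: potency is read from the fitted curve at half-maximal effect; potency reflects cytotoxicity seen as loss of intracellular ATP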); conditions: MRC5 lung fibroblast viability, qHTS
Summary of the method: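 MRC5 normal human lung fibroblasts (1500/well) were treated with compounds for 40 hr at 37 °C in complete medium, and viable cells were measured as intracellular ATP by CellTiter-Glo luminescence. AC50 came from Hill fits, normalized to DMSO and 100 uM tamoxifen.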

[6] = Cell Viability - SK-N-SH (AID 435; calls by dose curve;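 also: potency is read from the fitted curve at half-maximal effect; compound exposure lasted 40 h at 37 °C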); conditions: SK-N-SH neuroblastoma cell viability qHTS
Summary of the method: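 SK-N-SH human neuroblastoma cells (1500/well) were exposed to compounds in complete medium for 40 h at 37 °C, and intracellular ATP was then measured by CellTiter-Glo luminescence. AC50 was taken from Hill fits, normalized to DMSO and 100 uM tamoxifen.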

[7] = biological target: Mitogen-activated protein kinase 10 (Mus musculus) (UniProt Q61831); experiment: JNK3 AlphaScreen Assay (AID 530; active = well fitted curve in either direction with a large enough effect, not every such curve was filed as active;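 also: kinase came from lysate of stimulated human HepG2 cells; signal reports phosphorylation of biotinylated GST-cJun 1-79 at Ser73 with 10 µM ATP; % is scaled to controls: 0 for no effect and ±100 for the full control effect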)
Summary of the method: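 JNK3 came from HepG2 lysates pre-activated with IL-1beta and TNF-alpha and phosphorylated biotinylated GST-cJun (1-79) at 10 uM ATP, pH 7.6, room temperature. Compounds were titrated. AlphaScreen signal used anti-phospho-cJun (Ser73) antibody.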

[8] = Cell Viability - N2a (AID 540); conditions: N2a mouse neuroblastoma cell viability; at 92.2 µM (top of the series);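 also: plate controls were DMSO alone for no effect and tamoxifen control for full effect; nearly all actives have a fitted effect of over 45% in size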
Summary of the method: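 Mouse neuroblastoma N2a cells (1500/well) were preincubated 5 hr at 37 °C, then exposed to compounds for 40 hr at 37 °C in complete medium. Viability was read as intracellular ATP by CellTiter-Glo luminescence; AC50 from Hill fits.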

[9] = Cell Viability - NIH 3T3 (AID 541); conditions: NIH 3T3 cell viability, qHTS; at 92.2 µM (top of the series);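 also: plate controls were DMSO alone for no effect and tamoxifen positive control for full effect; nearly all actives have a fitted effect of over 25% in size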
Summary of the method: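 NIH 3T3 mouse embryo fibroblasts (1000 cells/well) were plated in complete medium and treated with compound for 40 hr at 37 °C. Viability was read as intracellular ATP by CellTiter-Glo luminescence; AC50 values came from Hill-equation fits of concentration-response data.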

[10] = Cell Viability - HUV-EC-C (AID 542); also: % is scaled to controls: 0 for no effect and ±100 for the full control effect; nearly all actives have a fitted effect of over 35% in size
Summary of the method: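 HUV-EC-C normal human vascular endothelial cells, 1000 cells/well, pre-incubated 5 hr at 37 °C, then exposed to compounds for 40 hr at 37 °C in complete medium. Viability measured as intracellular ATP by CellTiter-Glo luminescence; AC50 from Hill fits.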

[11] = Cell Viability - H-4-II-E (AID 543); also: % is scaled to controls: 0 for no effect and ±100 for the full control effect; nearly all actives have a fitted effect of over 35% in size
Summary of the method: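 Rat hepatoma H-4-II-E cells (1500/well) were plated, incubated 5 hr at 37 °C, then exposed to compounds for 40 hr at 37 °C. Cellular ATP was read by CellTiter-Glo luminescence; AC50 came from Hill-equation fits of concentration-response data.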

[12] = Cell Viability - SH-SY5Y (AID 544);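 also: 0% = DMSO alone and -100% = 100 µM tamoxifen; nearly all actives have a fitted effect of over 55% in size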
Summary of the method: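 Human neuroblastoma SH-SY5Y cells (1500/well) in complete medium were exposed to compounds for 40 hr at 37 °C; intracellular ATP was then quantified by CellTiter-Glo luminescence after 20 min at room temperature. AC50 came from Hill-equation concentration-response fits.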

[13] = Cell Viability - Renal Proximal Tubule (AID 545);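 also: 0% = DMSO only and -100% = 100 µM tamoxifen; nearly all actives have a fitted effect of over 40% in size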
Summary of the method: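 Primary rat renal proximal tubule cells (1000/well) were treated with compounds for 40 hr at 37 °C in complete medium. Intracellular ATP was measured by CellTiter-Glo luminescence, and AC50 values came from Hill-equation fits of concentration-response data.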

[14] = Cell Viability - Mesenchymal (AID 546);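 also: cells exposed to compound for 40 hours before reading; 0% = DMSO only and -100% = 100 µM tamoxifen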
Summary of the method: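 Normal human renal glomerulus-derived kidney mesenchymal cells, 1000 per well in complete medium, were treated with compounds for 40 hr at 37 °C. Viability was read as intracellular ATP by CellTiter-Glo luminescence; AC50 values came from Hill-equation fits of qHTS concentration-response data.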

[15] = Cellular Toxicity (caspase-3) HepG2 (AID 654);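 also: cells exposed to compound for 16 hours before reading; 0% = DMSO alone and 100% = caspase signal from 100 µM tamoxifen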
Summary of the method: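 HepG2 cells (1500/well) in complete medium were treated with compounds for 16 hr at 37 °C. Caspase-3/7 activity was then read as luminescence from peptide-aminoluciferin cleavage. AC50 came from Hill fits, normalized to DMSO and 100 uM tamoxifen.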

[16] = Cellular Toxicity (caspase-3) HUV-EC-C (AID 656);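 also: 0% = DMSO basal and 100% = 100 µM tamoxifen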
Summary of the method: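 HUV-EC-C endothelial cells, 1000/well, were pre-incubated 5 hr at 37°C, then exposed to compounds for 16 hr at 37°C. Caspase-Glo 3/7 luminescence was read after 20 min at room temperature. AC50 came from Hill fits, normalized to DMSO and 100 uM tamoxifen.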

[17] = Cellular Toxicity (caspase-3) SHSY5Y (AID 657)
Summary of the method: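 SH-SY5Y human neuroblastoma cells (1500/well) were treated with compounds for 16 h at 37 °C, then Caspase-Glo 3/7 luminescence was read after 1 h at room temperature. Data normalized to DMSO and 10 uM staurosporine; AC50 from Hill fits.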

[18] = Cellular Toxicity (caspase-3) BJ (AID 658);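 also: 0% = DMSO basal and 100% = 10 µM staurosporine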
Summary of the method: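 Luminescent aminoluciferin-substrate cleavage reports caspase 3/7 activity in normal human BJ fibroblasts after 16 hr compound exposure at 37 °C. Normalized to DMSO (basal) and 10 uM staurosporine (100%); AC50 from Hill fit of concentration-response.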

[19] = Cellular Toxicity (caspase-3) MRC-5 (AID 659);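 also: 0% = DMSO basal and 100% = 10 µM staurosporine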
Summary of the method: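 Luminescence from caspase-cleaved aminoluciferin substrate (Caspase-Glo 3/7, 1 hr RT) reports caspase 3/7 activity in MRC-5 lung fibroblasts after 16 hr compound exposure. Normalized to DMSO basal and 10 uM staurosporine as 100%; AC50 from Hill fits.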

[20] = Cellular Toxicity (caspase-3) Mesangial (AID 660);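 also: cells exposed to compound for 16 h before the caspase read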
Summary of the method: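 Human renal glomerular mesangial cells (1000/well) were treated with compounds for 16 h at 37 °C in complete medium, then caspase 3/7 activity was read by Caspase-Glo luminescence. Data were normalized to DMSO and 100 uM tamoxifen; AC50 from Hill fits.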

[21] = Cellular Toxicity (caspase-3) SK-N-SH (AID 661);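 also: 0% = DMSO basal and 100% = 10 µM staurosporine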
Summary of the method: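 SK-N-SH human neuroblastoma cells (1500/well) were treated with compounds for 16 hr at 37 °C in complete medium; caspase 3/7 activity was read by Caspase-Glo luminescence. AC50 came from Hill fits of data normalized to DMSO and 10 uM staurosporine.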

[22] = Cellular Toxicity (caspase-3) H-4-II-E (AID 663);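 also: cells exposed to compound for 16 hr before readout; 0% = DMSO basal and 100% = 100 µM tamoxifen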
Summary of the method: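 Luminescence from caspase-cleaved aminoluciferin substrate, read 20 min after reagent addition, reports caspase 3/7 activation in rat H-4-II-E cells after 16 hr compound exposure. Normalized to DMSO (basal) and 100 uM tamoxifen (100%); AC50 from Hill fits.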

[23] = Cellular Toxicity (caspase-3) Hek293 (AID 664);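 also: cells exposed to compound for 16 h at 37 °C before readout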
Summary of the method: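 HEK293 cells were exposed to compounds in complete medium for 16 hr at 37 °C, then caspase-3/7 activity was read by Caspase-Glo 3/7 luminescence after 20 min at room temperature. Data normalized to DMSO and 100 uM tamoxifen; AC50 from Hill fits.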

COC(=O)c1ccccc1C(=O)OC
inactive: Potency [1] > 92 µM | Potency [2] > 92 µM | Potency [3] > 92 µM | Potency [4] > 92 µM | Potency [5] > 92 µM | Potency [6] > 92 µM | outcome [7] | activity change, negative = cytotoxicity [8] 4.28% | activity change, negative = cytotoxicity [9] 2.58% | outcome [10] | outcome [11] | outcome [12] | outcome [13] | outcome [14] | outcome [15] | outcome [16] | outcome [17] | outcome [18] | outcome [19] | outcome [20] | outcome [21] | outcome [22] | outcome [23]

— PubChem BioAssay (NCATS)
